This passage reports inhibition results from PubChem BioAssay AID651821 (The Scripps Research Institute Molecular Screening Center, 2012).

Each structure is given as a SMILES string. About 4,700 (1.3%) of roughly 370,000 compounds were called active.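 How the source made its calls: active means inhibition above the plate cutoff, the mean of all test compounds on that plate plus 3 SD (cut at about 35% in these data); inactive means the rest.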 What follows is part of a selection rich in actives, with near analogues and random picks from the rest.

The test in a line: binders of r(CAG) RNA repeats, primary screen, biochemical, fluorescence (AID 651821).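 Further: 0% = DMSO alone and 100% = 100 µM mitoxantrone as full dye displacement; higher means more dye released from RNA so lower well fluorescence.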 Conditions: r(CAG) RNA repeat, TO-PRO-1 dye displacement fluorescence; at 3 µM; stronger effect = higher value.
In the case of `Clc1ccccc1CSc1nnc(-c2ccco2)c(-c2ccco2)n1`, the inhibition was 54.8% (active).

In the case of `CC(C)(C)c1ccc(S(=O)(=O)NCC2CCN(C(=O)C(=O)c3cc4ccccc4o3)CC2)cc1`, the inhibition was 9.84% (inactive).

As for `CCOC(=O)C1CSCCS(=O)(=O)N1Cc1ccc(Cl)cc1` (stereo unspecified), the inhibition is 1.28% (inactive).

For `CCOC(=O)C1=C(O)/C(=C/c2cc(C)n(-c3ccccc3)c2C)N=C1C`, the inhibition was 8.38% (inactive).

Consider `O=C(c1cnn(-c2ccc(Cl)cc2)c1)c1ccccc1O`, for which the inhibition was 2.23% (inactive).

Take `CC(C)c1nc(SCC(=O)Nc2cccc(C(=O)O)c2)c2c3c(sc2n1)CCCC3`: the inhibition was 69.3% (active).

For `COc1cccc2sc(NNC(=O)c3nc4ccccc4s3)nc12`, the inhibition was 62.5% (active).

Regarding `COc1cc(OC)c(C(=O)NNC(=O)c2ccc(NS(=O)(=O)c3cccs3)cc2)cc1OC`, the inhibition is 8.73% (inactive).

In the case of `COC(=O)Cc1csc(/N=C/c2c(O)n(-c3cccc(C(F)(F)F)c3)c(=O)c3ccccc23)n1`, the inhibition is -0.9% (inactive).

For `COc1ccc(NS(=O)(=O)c2cc(NC(=O)COc3ccccc3F)ccc2OC)cc1`, the inhibition is 4.34% (inactive).

Regarding `O=S(=O)(NCCc1ccc(Cl)cc1)c1cccs1`, the inhibition was -4.34% (inactive).

As to `Cc1ccc(CSc2nnc(SCC(=O)NN=Cc3cc(Br)ccc3F)s2)cc1`, the inhibition was 5.78% (inactive).

Take `CCCc1cc(=O)[nH]c(SCC(=O)Nc2ccc(C(=O)Nc3ccccc3OC)cc2)n1`: the inhibition was 31.1% (inactive).

Turning to `CCC(C)C(N=C1NS(=O)(=O)c2ccccc21)C(=O)N1CCC(C)CC1` (stereo unspecified), the inhibition is -5.03% (inactive).

For `CCCCCCCCN1C(=O)[C@@H](CC(=O)NCCCC)C[C@@]2(C(=O)OC)C1=C[C@H](C(C)(C)C)O[C@@H]2C`, the inhibition is 0.05% (inactive).

On to `O=C(Nc1ccc(Br)cc1)OCCN1C(=O)CCC12CCC(c1ccccc1)CC2` (stereo unspecified), for which the inhibition was 5.9% (inactive).

Regarding `Cc1cc(Br)cn2c(Cc3ccccc3C(F)(F)F)c(-c3ccc(Cl)cc3)nc12`, the inhibition is 11.8% (inactive).

For the compound `CCc1ccc(OC(C)C(=O)Nc2ccc(S(=O)(=O)Nc3cc(C)on3)cc2)cc1` (stereo unspecified), the inhibition was 36.2% (active).

In the case of `O=C(C1=C(O)C(=O)N(c2ncccn2)C1c1cccs1)c1ccco1` (stereo unspecified), the inhibition is -0.3% (inactive).

Take `CCCNC(=O)C1CC(=O)N(c2ccc(OCc3ccccc3)cc2)C1` (stereo unspecified): the inhibition was 1.21% (inactive).

As for `CC1CC(C)CN(S(=O)(=O)c2ccc(C(=O)NN3CCOCC3)cc2)C1` (stereo unspecified), the inhibition was -3.03% (inactive).

Take `CCCC1=Nc2cc(C(=O)NCc3ccco3)ccc2Sc2ccccc21`: the inhibition was 2.23% (inactive).

In the case of `C=CCN1C(=O)[C@@H](CC(=O)N2CCN(C(=O)OCC)CC2)[C@]2(C(=O)OCC)CCCCC/C=C/12`, the inhibition is 1.94% (inactive).

On to `O=[N+]([O-])c1cc(S(=O)(=O)Nc2cccc(Cl)c2)ccc1N=Nc1c(O)[nH]c2ccccc12`, for which the inhibition is 8.1% (inactive).

`O=C(NCCOc1ccccc1F)Nc1ccc(Br)cc1`: the inhibition was 5.19% (inactive).

Turning to `CC(C)c1ccc(CC(=O)N2CCC2(C)C(=O)NS(=O)(=O)c2ccc(C(C)(C)C)cc2)cc1` (stereo unspecified), the inhibition is 71% (active).

With `COc1ccc(S(=O)(=O)/N=C2\C=C(NS(=O)(=O)c3ccccc3)C(=O)c3ccccc32)cc1`, the inhibition was 63.6% (active).

With `CC1CN(S(=O)(=O)c2ccc(C(=O)Nc3sccc3C(N)=O)cc2)CC(C)O1` (stereo unspecified), the inhibition is 11.2% (inactive).

For `O=C(NC1CCC1)c1ccc(C#CC2CC2)cn1`, the inhibition is 4.07% (inactive).

As for `CCn1cc(C(=O)N2CCN(C3CCCCC3)CC2)c2cc(OC)c(OC)cc2c1=O`, the inhibition was -10.2% (inactive).

Take `COc1cc(NS(=O)(=O)c2ccc(NC(=S)NC(=O)c3ccccc3)cc2)nc(OC)n1`: the inhibition is 24.5% (inactive).

In the case of `Cc1ccc(C(=O)c2ccc(N3CCN(C)CC3)c([N+](=O)[O-])c2)cc1`, the inhibition was -0.77% (inactive).

As to `COc1ccc(C(CNC(=O)c2ccc(S(=O)(=O)Nc3ccccc3C)cc2)N2CCOCC2)cc1` (stereo unspecified), the inhibition was -3.71% (inactive).

As for `CC(=O)Oc1c(C(=O)c2nnc(C)o2)c(=O)n(Cc2ccccc2)c2ccccc12`, the inhibition was 2.47% (inactive).

As for `O=C(NNC(=S)NC(=O)c1cn(-c2ccccc2)nc1-c1ccccc1)c1ccncc1`, the inhibition was 42.5% (active).

On to `CC[C@@H](C)[C@H](NC(=O)CCc1c(C)c2cc3c4c(oc3c(C)c2oc1=O)CCCC4)C(=O)O`, for which the inhibition was 36.8% (active).

`O=C(N[C@@H](Cc1c[nH]c2ccccc12)C(=O)O)OCC1c2ccccc2-c2ccccc21`: the inhibition is 59.4% (active).

As for `COc1cccc(CC(=O)N2CCN(C(=O)C(=O)c3cccc(C(F)(F)F)c3)CC2)c1`, the inhibition is -1.34% (inactive).

Take `COc1ccc(C(=O)C(C)OC(=O)c2cccc(S(=O)(=O)Nc3c(C)n(C)n(-c4ccccc4)c3=O)c2)cc1` (stereo unspecified): the inhibition was 7.06% (inactive).

As to `C[C@H](O)[C@@H]1C(=O)N2CCc3c([nH]c4c(-c5ccc6c(c5)OCO6)cccc34)[C@@H]2C[C@@H]1N(C)C(=O)c1ccco1`, the inhibition is 5.15% (inactive).

`C/C=C/c1ccc(OCC(=O)NNC(=O)CN(C)S(=O)(=O)c2ccc(C)cc2)c(OC)c1`: the inhibition was 1.87% (inactive).

For `Cc1sc(NC(=O)c2ccc3ncsc3c2)c(C(N)=O)c1C`, the inhibition is 35.7% (active).

On to `C#Cc1ccc(NC(=O)C2(C)CCN2C(=O)Cc2ccc(-c3ccccc3)cc2)cc1` (stereo unspecified), for which the inhibition was 9.25% (inactive).

Take `CCCCN1C(=O)C(=O)N(CC(=O)Nc2cccc(C(C)=O)c2)C1=O`: the inhibition was 4.35% (inactive).

`CCOC(=O)c1c(-c2ccc(C)cc2C)csc1NC(=O)CSc1nnnn1C`: the inhibition was 1.95% (inactive).

With `CCCCN1CCN(C(=O)c2ccc3c(c2)NC(=O)C(C)(C)O3)CC1`, the inhibition is -0.58% (inactive).

On to `c1ccc(Cc2c(-c3ccco3)nc3c4ccccc4ccn23)cc1`, for which the inhibition is 13.8% (inactive).

For `O=C(Nc1ccc(F)cc1)N1CCCC(c2nc3c(nnn3Cc3ccccc3Cl)c(=O)[nH]2)C1` (stereo unspecified), the inhibition was 0.69% (inactive).

With `COc1cc(/C=C/C(=O)O)cc(S(=O)(=O)Nc2ccccc2C(=O)NCCc2ccccc2)c1OC`, the inhibition is 31.7% (inactive).

On to `Cc1sc2nc(SCC(=O)c3ccc(O)c(O)c3)n(Cc3ccco3)c(=O)c2c1C`, for which the inhibition was 60.5% (active).

`COC(=O)c1c(-c2ccc(OC)cc2)c2c(c3c4ccccc4n(S(=O)(=O)c4ccc(C)cc4)c13)C(=O)N(C)C2`: the inhibition was 14.9% (inactive).

For `COc1ccc(-n2c(SCC(=O)Nc3ccc4cn[nH]c4c3)nnc2-c2cccnc2)cc1`, the inhibition was 5.12% (inactive).

In the case of `CC(C)CNc1cccc2c1S(=O)(=O)N[C@H](C)CO2`, the inhibition is 2.72% (inactive).

`N#Cc1c(-c2ccccc2)cc(-c2ccccc2)nc1SCC(=O)O`: the inhibition was 55% (active).

As to `NS(=O)(=O)c1ccc(NC(=O)COC(=O)C2(c3ccc(F)cc3)CCCC2)cc1`, the inhibition was 18.1% (inactive).

For `CCCCC[C@@H]1C=C(C(=O)OCC)[C@H](c2ccccc2)N1S(=O)(=O)c1ccc(C)cc1`, the inhibition was 5.36% (inactive).

For `CC(C)CNc1cccc2c1S(=O)(=O)N(Cc1cn(Cc3ccc(Cl)cc3)nn1)Cc1ccccc1O2`, the inhibition is 5.62% (inactive).

As for `Cc1ccc(C(=O)O)cc1-c1ccc(/C=C2\SC(=O)N(CC(=O)Nc3ccc4c(c3)OCO4)C2=O)o1`, the inhibition was 56% (active).

Consider `CC(CCN1CCC(C(O)(c2ccccc2)c2ccccc2)CC1)Oc1ccc(Cl)cc1` (stereo unspecified), for which the inhibition was 1.34% (inactive).

For `Fc1cccc(Cc2c(-c3cccc(Cl)c3)nc3ccc(Br)cn23)c1`, the inhibition was 48.3% (active).

`Cc1ccc(Cc2nnc(SCC(=O)Nc3ccc(C)cc3C)[nH]c2=O)cc1`: the inhibition is 10.1% (inactive).

As for `CC(=O)C1=C(C)N(Cc2ccccc2)C(=S)NC1c1cccc(Br)c1` (stereo unspecified), the inhibition is 3.69% (inactive).

Consider `COC(=O)[C@]12C[C@H](CC(=O)NCc3ccc(C)o3)C(=O)N(CCC3=CCCCC3)C1=C[C@H](C(C)(C)C)O[C@@H]2C`, for which the inhibition was 0.73% (inactive).

Consider `Cc1ccc(-c2nc(C3CCCN(S(=O)(=O)c4ccc(Br)s4)C3)no2)cc1` (stereo unspecified), for which the inhibition is 5.63% (inactive).

Regarding `Cc1ccc(-n2c(SCC(=O)Nc3ccc4c(c3)OCO4)nnc2-c2ccccn2)cc1`, the inhibition is -1.61% (inactive).

With `Fc1ccc2cnc(-c3ccccc3)cc2c1`, the inhibition was 2% (inactive).

With `COc1cccc(CNC(=O)[C@H]2CCCN2C(=O)[C@H]2CCCN2C(=O)c2cc(F)cc(F)c2)c1`, the inhibition was -1.44% (inactive).

As to `CCOC(=O)C[C@H]1c2ccc(C(F)(F)F)cc2S(=O)(=O)N1c1ccccc1`, the inhibition was 4.3% (inactive).

Regarding `Cc1c(CC(=O)NCC(=O)NCC(=O)O)c(=O)oc2cc3oc4c(c3cc12)CCCC4`, the inhibition is 11.3% (inactive).

Consider `COc1ccc([C@H]2OC(=O)C[C@H]2C(=O)N2CCN(c3ccccc3F)CC2)cc1OC`, for which the inhibition was -0.41% (inactive).

As to `Cc1ccc(N=C2NC(=O)/C(=C/C=C/c3ccco3)S2)cc1C`, the inhibition is 58% (active).

Turning to `C[C@H](NC(=O)[C@@H]1Cc2ccccc2CN1C(=O)OC(C)(C)C)C(=O)NC1CCCC1`, the inhibition is -7.18% (inactive).

With `Cc1c(Cl)cccc1NC(=O)CCC(=O)N/N=C/c1ccco1`, the inhibition is -4.6% (inactive).

Consider `O=C(CSc1nc2ccccc2s1)NN=Cc1ccc(O)cc1O`, for which the inhibition is 11% (inactive).

As for `CC1(C)CC(=O)C=C(NCCN2CCNCC2)C1`, the inhibition is -4.08% (inactive).

For the compound `CSc1nc(-c2ccccc2)nc(C(Cl)Cl)n1`, the inhibition is -0.59% (inactive).

For the compound `O=C(CSc1nc2sc3c(c2c(=O)n1-c1ccccc1)CCCC3)NN=Cc1ccc(OCc2ccccc2)cc1`, the inhibition is 7.65% (inactive).

Turning to `O=C(CC(O)(C(F)(F)F)C(F)(F)F)Nc1ccc(Cl)c(Cl)c1`, the inhibition is 4.89% (inactive).

For the compound `O=C(O)c1[nH]c2ccccc2c1C(c1cccc(O)c1)c1c(C(=O)O)[nH]c2ccccc12`, the inhibition is 61.1% (active).

As for `O=C(NCc1ccccc1)[C@H]1CCCN1C(=O)[C@@H]1CCCN1C(=O)c1ccc(Cl)cc1Cl`, the inhibition is 1.95% (inactive).

In the case of `CN1CCCc2nc(-c3ccccc3)ccc21`, the inhibition is 1.01% (inactive).

For `Cc1cc2c(nc1C)CCCN2C`, the inhibition is -0.74% (inactive).

For the compound `Cc1cc(C(=O)OCC(=O)Nc2nccs2)c2ccccc2n1`, the inhibition is 6.91% (inactive).

Turning to `COc1ccc(C2C(C#N)=C(N)Oc3n[nH]c(C)c32)cc1CN1CCN(c2ccc(F)cc2)CC1` (stereo unspecified), the inhibition was 0.94% (inactive).

As to `O=C(COC(=O)c1ccc(O)cc1O)NNC(=O)c1cccs1`, the inhibition is 1.41% (inactive).

Turning to `O=C1C=C(c2ccc(Cl)cc2)C(=O)N1Nc1ccccc1`, the inhibition is 8.98% (inactive).

For `O=c1ccc2c(-c3ccccc3S(=O)(=O)O)c3ccc(O)c(O)c3oc-2c1O`, the inhibition was 66.8% (active).

`O=C(CSc1nnc(SCc2ccc(F)cc2)s1)Nc1ccc(C(=O)O)cc1`: the inhibition was 24.4% (inactive).

Turning to `CCOc1ccc(-n2c(O)c(/C=N/Nc3nnc(C)c(=O)[nH]3)c3ccccc3c2=O)cc1`, the inhibition is 47.2% (active).

For `O=[N+]([O-])c1cc(Cl)cc(/C=N/NC(=S)Nc2cc(S(=O)(=O)N3CCOCC3)ccc2Cl)c1O`, the inhibition is 37.7% (active).

In the case of `Cc1ccc(C)c2c1cc(C)c1nnc(SCC(=O)Nc3cccc(C(=O)O)c3)n12`, the inhibition is 2.06% (inactive).

On to `CN(C)[C@H]1CCN(c2cccc3c2S(=O)(=O)N2CC[C@H](C2)O3)C1`, for which the inhibition is 1.39% (inactive).

On to `NS(=O)(=O)c1ccc(NC(=S)NNC(=O)c2cccs2)cc1`, for which the inhibition is -2.42% (inactive).

`CCCC[C@H](C(=O)N(CC)c1ccccc1)[C@@H](O)c1ccc2ccccc2c1`: the inhibition was 4.92% (inactive).

Turning to `CCn1cc(CN2CCCC(CNS(=O)(=O)Cc3ccccc3)C2)cn1` (stereo unspecified), the inhibition was 0.88% (inactive).

`O=[N+]([O-])c1cc(Br)c(O)c(/C=N/Nc2nc3ccccc3s2)c1`: the inhibition was 64.1% (active).
